Many of the other results were omitted from the sample, so hits are more common in it than they were.
ST2 inh: blocks human ST2 binding to IL-33 | AID 1259354 | inhibition, % for hits at 17 µM | 78,000 compounds, 2.3% hits | AlphaLISA ST2-Fc/biotin-IL-33 interaction, 1 h; in the data active means inhibition above about 30%
Target sequence (Q01638 whole entry, looked up): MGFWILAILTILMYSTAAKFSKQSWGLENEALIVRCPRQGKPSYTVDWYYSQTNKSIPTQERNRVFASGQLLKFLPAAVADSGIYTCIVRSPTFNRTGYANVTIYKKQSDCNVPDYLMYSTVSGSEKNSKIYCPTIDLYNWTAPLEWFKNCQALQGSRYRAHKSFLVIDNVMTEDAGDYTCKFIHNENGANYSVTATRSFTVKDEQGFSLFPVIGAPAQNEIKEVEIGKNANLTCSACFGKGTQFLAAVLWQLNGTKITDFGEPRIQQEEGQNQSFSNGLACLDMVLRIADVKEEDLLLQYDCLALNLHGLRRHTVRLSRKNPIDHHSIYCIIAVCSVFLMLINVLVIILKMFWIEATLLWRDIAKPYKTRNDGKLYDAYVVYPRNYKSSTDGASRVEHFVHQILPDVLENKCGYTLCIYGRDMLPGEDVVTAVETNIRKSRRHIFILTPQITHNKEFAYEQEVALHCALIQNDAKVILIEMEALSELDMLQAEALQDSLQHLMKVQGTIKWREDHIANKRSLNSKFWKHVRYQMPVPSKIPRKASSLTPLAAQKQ
* marks the source's active call; other numbers are inactive results; i = inactive; ! = a repeat was not active.

SMILES | ST2 inh
O=C(c1cn(CCc2ccccc2)nn1)N1CCCC(OCc2ccccc2)C1 (stereo not drawn) | i
COc1ccc(/C=C2\N=C(c3cccc(I)c3)OC2=O)cc1[N+](=O)[O-] | i
CC(=O)c1c(C)oc2c(Cl)cc(NS(=O)(=O)c3c(C)cc(C)cc3C)cc12 | i
CN(C)c1ccc(/C=C/c2ccnc3ccccc23)cc1 | 43%*
O=C(O)Cc1ccccc1[N+](=O)[O-] | i
Cc1ccc(Cl)cc1NC(=O)c1cc2c(=O)n3cccc(C)c3nc2s1 | i
Cc1ccc2c(c1)C1C=CCC1C(c1ccccc1Cl)N2 (stereo not drawn) | 33%*
O=C(CSc1nnc2c3ccccc3n(CCc3ccccc3)c2n1)N1CCOCC1 | 33%*
CCc1ccc2c(c1)C1(NN=C(c3ccc(C)cc3)S1)C(=O)N2 (stereo not drawn) | 45%*
CCC(C)OC(=O)C1=C(C)NC2=C(C(=O)C(C(=O)OC)C(C)C2)C1c1ccccc1OC (stereo not drawn) | i
Cc1cccc(C(=O)N(c2ccc(C(C)C)cc2)C2C=CS(=O)(=O)C2)c1 (stereo not drawn) | i
COc1cc(/C=C/c2ccc3cccc(O)c3n2)cc(Cl)c1OC | 34%*
COc1ccc(C2CC(c3ccc(C)cc3)=NN2S(=O)(=O)c2ccccc2)cc1 (stereo not drawn) | i
CCOc1ccc(CN2CCN(Cc3ccc4c(c3)OCO4)CC2)cc1 | i
COc1cc2ccccc2cc1C(=O)Nc1nc(-c2cc3ccccc3oc2=O)cs1 | i
Cc1ccc(S(=O)(=O)N2CCN(S(=O)(=O)c3ccccc3)C2)cc1[N+](=O)[O-] | i
Cc1cccc(NC(=O)CN2C(=O)C(=O)c3ccccc32)c1 | i
COc1ccc(C=Nc2ccc(O)cc2)c(OC)c1 | 32%*
Fc1ccc(C2=NN(c3ccccc3)C(c3ccco3)C2)cc1 (stereo not drawn) | 45%*
O=C(CN1CCCCCC1)N1CCCCC1c1cccnc1 (stereo not drawn) | i
CC[C@@]1(C(=O)O)C[C@H](C(=O)NCCN(C)C)[C@H](c2ccc(F)cc2)N1C | i
COCC(=O)N1CCCC(C(=O)NCCN2CCCC2)C1 (stereo not drawn) | i
CN1CCN(Cc2nc(COc3ccccc3)no2)CC1c1ccccc1 (stereo not drawn) | i
CCN(CC)C(=O)Cn1cnc2sc(C(=O)NCc3ccco3)c(C)c2c1=O | i
O=C(Cc1ccc(F)cc1)N1CCN=C1SCc1ccccc1Cl | i
SMILES | ST2 inh
COc1cc(/C=C2/OC(=O)c3c2cc(C)[nH]c3=O)ccc1O | i
COc1ccc(NC(=O)c2cn(C)c(=O)c3cc(OC)c(OC)cc23)cc1Cl | i
Cc1ccc(Nc2cc(C)nc(Nc3ccc(NC(=O)c4ccc(C(C)(C)C)cc4)cc3)n2)cc1 | i
CC(NC(=O)c1ccccc1C(=O)NC(C)c1ccccc1)c1ccccc1 (stereo not drawn) | i
CN1C[C@@H](NC(=O)COc2ccccc2)C[C@H]1C(=O)N[C@H]1CCCCNC1=O | i
COc1ccc(CCNC(C)=O)cc1 | i
COCc1ccc(CN2CCCC(N3CCN(c4cccc(C(F)(F)F)c4)CC3)C2)o1 (stereo not drawn) | i
Cc1cc2nc(CSc3nnc4c(n3)[nH]c3ccccc34)cc(=O)n2o1 | i
CN(C)CCN1C(=O)C(O)=C(C(=O)c2ccco2)C1c1ccc([N+](=O)[O-])cc1 (stereo not drawn) | i
CCOc1ccc(C(=O)Nc2cccc(OCc3cc(=O)n4cc(Cl)ccc4n3)c2)cc1 | 31%*
CN1CCN(C(=O)CN2C(=O)S/C(=C/c3ccccc3)C2=O)CC1 | i
Cc1ccc(-n2c(SCC(=O)N3CCc4ccccc43)nc3c(c2=O)SCC3)cc1 | 97%*!
Cc1ccc(NCC(O)COc2ccccc2)cc1C (stereo not drawn) | 35%*
COc1ccc(CNc2ccc3c(c2)ncn3C)cc1OC | i
Cc1ccc(N2C(=O)c3cccnc3C2=O)c(C)c1 | i
CC(C)Nc1ccc(-c2cc(N)nc3[nH]ccc23)nn1 | i
Cc1nc(C2CC2)ncc1C(=O)N1C[C@@H]2CC[C@H]1C2 | i
Cc1c(Cl)ccc2c1=NC(=O)C=2c1sc(Nc2ccc(Br)cc2)nc1O | i
CCc1ccc(NC(=O)C2Cc3ccccc3C(=O)O2)cc1 (stereo not drawn) | i
Cc1cc(N2CCC(C)CC2)nc2ccc(NC(=O)c3ccc4c(c3)OCO4)cc12 | i
Cc1cc2c(cc1[N+](=O)[O-])C(=O)c1cc3ccccc3nc1-2 | 36%*
COc1ccccc1-c1cc(C(=O)Nc2sc3c(c2C#N)CCCC3)no1 | i
COc1ccc(C2C(C(=O)Nc3ccc(F)c(Cl)c3)CC(=O)N2c2ccc(OC)cc2)cc1 (stereo not drawn) | i
CCOC(=O)c1c(NC(=O)c2cc3ccccc3oc2=O)sc2c1CCN(CC)C2 | 33%*
NC(=NS(=O)(=O)c1cccs1)c1ccccc1 | i

Screening results from PubChem.
